Measurements published in article PMC7862700, “An all-to-all approach to the identification of sequence-specific readers for epigenetic DNA modifications on cytosine”.

These sequences were tested against ELF4 (Homo sapiens, UniProt Q99607 1-663) (assay: DAPPL (digital affinity profiling via proximity ligation, sequencing); 10 mM Tris-HCl pH 7.5, 50 mM NaCl, 1 mM DTT, 4% glycerol, room temperature, 30 min; GST-TFs on glutathione beads, 16-mer random dsDNA library, 0.1% formaldehyde crosslink after washing; high values mean tight binding). Conditions: protein: recombinant; tags: N-terminal GST; dsDNA, one strand shown.
Sequence of ELF4 (Q99607 whole entry, the tested form may be a part): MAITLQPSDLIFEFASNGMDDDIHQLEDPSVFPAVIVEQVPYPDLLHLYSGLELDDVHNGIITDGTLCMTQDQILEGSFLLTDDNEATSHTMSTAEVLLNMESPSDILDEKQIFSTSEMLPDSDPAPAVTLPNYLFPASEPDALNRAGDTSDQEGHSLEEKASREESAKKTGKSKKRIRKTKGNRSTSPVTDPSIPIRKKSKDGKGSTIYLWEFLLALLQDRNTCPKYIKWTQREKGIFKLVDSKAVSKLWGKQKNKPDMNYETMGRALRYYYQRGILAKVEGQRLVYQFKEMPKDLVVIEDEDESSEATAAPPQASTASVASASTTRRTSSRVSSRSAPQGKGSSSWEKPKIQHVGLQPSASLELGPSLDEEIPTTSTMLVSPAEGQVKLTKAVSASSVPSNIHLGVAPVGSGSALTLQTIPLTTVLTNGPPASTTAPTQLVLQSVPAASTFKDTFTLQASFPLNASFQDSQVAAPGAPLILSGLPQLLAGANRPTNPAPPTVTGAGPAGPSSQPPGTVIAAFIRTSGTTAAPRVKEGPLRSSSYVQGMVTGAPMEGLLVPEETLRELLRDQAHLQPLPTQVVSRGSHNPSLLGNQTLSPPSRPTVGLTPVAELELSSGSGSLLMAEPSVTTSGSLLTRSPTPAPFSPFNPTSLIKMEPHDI
Method in brief: (§1)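 Beads coated with glutathione captured GST-fused human transcription factors that had been expressed in yeast, and the factors were then given DNA barcodes and pooled with a tag-only sample. The pools were incubated with 200 nmole of a random double-stranded 16-mer DNA library in Tris/NaCl/DTT/glycerol buffer for 30 min at room temperature, washed, crosslinked with 0.1% formaldehyde and proximity-ligated with BsaI/T4 ligase at 37 °C for 1 h. PCR amplification and Illumina NextSeq500 sequencing came last. Binding signal is each hexamer's read frequency for a factor divided by its frequency for the tag-only sample.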
In the case of GATTCA, the binding signal is reported as 1.15 fold enrichment (6-mer frequency, TF over GST control). For GCTCCA, the binding signal was 1.22 fold enrichment (6-mer frequency, TF over GST control). TCCTTT was tested, and the binding signal was 1.77 fold enrichment (6-mer frequency, TF over GST control). For CATTCT, the binding signal was 1.37 fold enrichment (6-mer frequency, TF over GST control). TTCCTG was tested, and the binding signal was 2.05 fold enrichment (6-mer frequency, TF over GST control). In the case of CCTCCT, the binding signal is reported as 1.66 fold enrichment (6-mer frequency, TF over GST control). For TATGAT, the binding signal was 1.12 fold enrichment (6-mer frequency, TF over GST control). CGATCT was tested, and the binding signal was 1.37 fold enrichment (6-mer frequency, TF over GST control). With AGCTAT the binding signal was 1.15 fold enrichment (6-mer frequency, TF over GST control). In the case of TTATGC, the binding signal is reported as 1.31 fold enrichment (6-mer frequency, TF over GST control). In the case of CTTGCC, the binding signal is reported as 1.26 fold enrichment (6-mer frequency, TF over GST control). With TATCAT the binding signal was 1.21 fold enrichment (6-mer frequency, TF over GST control). For ATTTCA, the binding signal was 1.27 fold enrichment (6-mer frequency, TF over GST control). For TCTCGA, the binding signal was 1.51 fold enrichment (6-mer frequency, TF over GST control). In the case of TACGCT, the binding signal is reported as 1.39 fold enrichment (6-mer frequency, TF over GST control). With CTGCTG the binding signal was 1.25 fold enrichment (6-mer frequency, TF over GST control). With GCCTCG the binding signal was 1.38 fold enrichment (6-mer frequency, TF over GST control). In the case of TATTGA, the binding signal is reported as 1.17 fold enrichment (6-mer frequency, TF over GST control). For TTGATA, the binding signal was 1.29 fold enrichment (6-mer frequency, TF over GST control). TGGATG was tested, and the binding signal was 1.49 fold enrichment (6-mer frequency, TF over GST control).

What follows are sequences tested against T1, ELK4 (Homo sapiens, UniProt P28324-2 1-405) in the same assay as above. Conditions: protein: recombinant; tags: N-terminal GST; dsDNA, one strand shown.
T1 sequence: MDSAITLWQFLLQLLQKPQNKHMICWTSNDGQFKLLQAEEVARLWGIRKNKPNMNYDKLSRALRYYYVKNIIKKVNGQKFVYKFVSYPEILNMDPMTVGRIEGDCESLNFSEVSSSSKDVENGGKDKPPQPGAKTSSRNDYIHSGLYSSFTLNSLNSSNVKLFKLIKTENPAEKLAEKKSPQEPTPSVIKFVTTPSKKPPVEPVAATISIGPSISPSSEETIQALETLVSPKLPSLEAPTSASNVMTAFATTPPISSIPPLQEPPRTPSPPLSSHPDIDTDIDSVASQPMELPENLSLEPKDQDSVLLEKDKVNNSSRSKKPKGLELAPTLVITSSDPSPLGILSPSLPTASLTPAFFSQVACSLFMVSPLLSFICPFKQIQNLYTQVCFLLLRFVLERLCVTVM
Method in brief: as §1
In the case of ATATAC, the binding signal is reported as 1.2 fold enrichment (6-mer frequency, TF over GST control). For CTTTCC, the binding signal was 1.94 fold enrichment (6-mer frequency, TF over GST control). In the case of ACGTCT, the binding signal is reported as 1.12 fold enrichment (6-mer frequency, TF over GST control). TCTACT was tested, and the binding signal was 1.27 fold enrichment (6-mer frequency, TF over GST control). In the case of TTGGTT, the binding signal is reported as 1.32 fold enrichment (6-mer frequency, TF over GST control). For GTTCTG, the binding signal was 1.3 fold enrichment (6-mer frequency, TF over GST control). ATGGTT was tested, and the binding signal was 1.42 fold enrichment (6-mer frequency, TF over GST control). In the case of TCCTTG, the binding signal is reported as 1.41 fold enrichment (6-mer frequency, TF over GST control). In the case of CGACTC, the binding signal is reported as 1.35 fold enrichment (6-mer frequency, TF over GST control). AAGTCC was tested, and the binding signal was 1.25 fold enrichment (6-mer frequency, TF over GST control). In the case of ATTTAA, the binding signal is reported as 1.18 fold enrichment (6-mer frequency, TF over GST control). For CCTGAC, the binding signal was 1.5 fold enrichment (6-mer frequency, TF over GST control). CCCGAT was tested, and the binding signal was 1.11 fold enrichment (6-mer frequency, TF over GST control). With TAGTAT the binding signal was 1.31 fold enrichment (6-mer frequency, TF over GST control). For AAACCT, the binding signal was 1.2 fold enrichment (6-mer frequency, TF over GST control). With GTCTCG the binding signal was 1.3 fold enrichment (6-mer frequency, TF over GST control). In the case of ACTTCA, the binding signal is reported as 1.56 fold enrichment (6-mer frequency, TF over GST control). In the case of CTCAAT, the binding signal is reported as 1.3 fold enrichment (6-mer frequency, TF over GST control). With CCAATA the binding signal was 1.23 fold enrichment (6-mer frequency, TF over GST control). GCCTTA was tested, and the binding signal was 1.1 fold enrichment (6-mer frequency, TF over GST control). With GATTCA the binding signal was 1.24 fold enrichment (6-mer frequency, TF over GST control). GCTCCA was tested, and the binding signal was 1.24 fold enrichment (6-mer frequency, TF over GST control). In the case of TCCTTT, the binding signal is reported as 1.62 fold enrichment (6-mer frequency, TF over GST control). With CATTCT the binding signal was 1.36 fold enrichment (6-mer frequency, TF over GST control). TTCCTG was tested, and the binding signal was 1.78 fold enrichment (6-mer frequency, TF over GST control). For CCTCCT, the binding signal was 1.61 fold enrichment (6-mer frequency, TF over GST control). With TATGAT the binding signal was 1.25 fold enrichment (6-mer frequency, TF over GST control). With CGATCT the binding signal was 1.38 fold enrichment (6-mer frequency, TF over GST control). In the case of AGCTAT, the binding signal is reported as 1.27 fold enrichment (6-mer frequency, TF over GST control). TTATGC was tested, and the binding signal was 1.33 fold enrichment (6-mer frequency, TF over GST control). In the case of CTTGCC, the binding signal is reported as 1.17 fold enrichment (6-mer frequency, TF over GST control). For TATCAT, the binding signal was 1.16 fold enrichment (6-mer frequency, TF over GST control). ATTTCA was tested, and the binding signal was 1.27 fold enrichment (6-mer frequency, TF over GST control). In the case of TCTCGA, the binding signal is reported as 1.46 fold enrichment (6-mer frequency, TF over GST control). With TACGCT the binding signal was 1.26 fold enrichment (6-mer frequency, TF over GST control). CTGCTG was tested, and the binding signal was 1.27 fold enrichment (6-mer frequency, TF over GST control). In the case of GCCTCG, the binding signal is reported as 1.32 fold enrichment (6-mer frequency, TF over GST control). For TATTGA, the binding signal was 1.17 fold enrichment (6-mer frequency, TF over GST control). For TTGATA, the binding signal was 1.42 fold enrichment (6-mer frequency, TF over GST control). With TGGATG the binding signal was 1.23 fold enrichment (6-mer frequency, TF over GST control).

Each sequence was assayed against T2, ETV2 (Homo sapiens, UniProt O00321 1-342) in the same assay as above. Conditions: protein: recombinant; tags: N-terminal GST; dsDNA, one strand shown.
T2 sequence: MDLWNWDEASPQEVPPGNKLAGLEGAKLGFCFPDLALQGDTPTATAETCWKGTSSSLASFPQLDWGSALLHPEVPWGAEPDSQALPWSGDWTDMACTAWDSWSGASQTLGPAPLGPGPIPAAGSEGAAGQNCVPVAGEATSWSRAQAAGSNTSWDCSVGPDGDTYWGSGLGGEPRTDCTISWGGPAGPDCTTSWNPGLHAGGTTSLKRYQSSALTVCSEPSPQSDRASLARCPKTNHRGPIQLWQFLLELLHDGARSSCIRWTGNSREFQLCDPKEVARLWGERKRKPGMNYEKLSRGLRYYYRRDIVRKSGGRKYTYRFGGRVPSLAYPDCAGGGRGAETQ
Method in brief: as §1
ATATAC was tested, and the binding signal was 1.12 fold enrichment (6-mer frequency, TF over GST control). CTTTCC was tested, and the binding signal was 2.11 fold enrichment (6-mer frequency, TF over GST control). With ACGTCT the binding signal was 1.18 fold enrichment (6-mer frequency, TF over GST control). For TCTACT, the binding signal was 1.31 fold enrichment (6-mer frequency, TF over GST control). For TTGGTT, the binding signal was 1.29 fold enrichment (6-mer frequency, TF over GST control). GTTCTG was tested, and the binding signal was 1.09 fold enrichment (6-mer frequency, TF over GST control). In the case of ATGGTT, the binding signal is reported as 1.24 fold enrichment (6-mer frequency, TF over GST control). TCCTTG was tested, and the binding signal was 1 fold enrichment (6-mer frequency, TF over GST control). With CGACTC the binding signal was 1.34 fold enrichment (6-mer frequency, TF over GST control). AAGTCC was tested, and the binding signal was 1.19 fold enrichment (6-mer frequency, TF over GST control). ATTTAA was tested, and the binding signal was 1.17 fold enrichment (6-mer frequency, TF over GST control). For CCTGAC, the binding signal was 1.61 fold enrichment (6-mer frequency, TF over GST control). For CCCGAT, the binding signal was 1.02 fold enrichment (6-mer frequency, TF over GST control). TAGTAT was tested, and the binding signal was 1.34 fold enrichment (6-mer frequency, TF over GST control). AAACCT was tested, and the binding signal was 1.19 fold enrichment (6-mer frequency, TF over GST control). With GTCTCG the binding signal was 1.03 fold enrichment (6-mer frequency, TF over GST control). ACTTCA was tested, and the binding signal was 1.37 fold enrichment (6-mer frequency, TF over GST control). With CTCAAT the binding signal was 1.4 fold enrichment (6-mer frequency, TF over GST control). In the case of CCAATA, the binding signal is reported as 1.09 fold enrichment (6-mer frequency, TF over GST control). With GCCTTA the binding signal was 1.1 fold enrichment (6-mer frequency, TF over GST control). With GATTCA the binding signal was 1.08 fold enrichment (6-mer frequency, TF over GST control). GCTCCA was tested, and the binding signal was 1.29 fold enrichment (6-mer frequency, TF over GST control). With TCCTTT the binding signal was 1.47 fold enrichment (6-mer frequency, TF over GST control). For CATTCT, the binding signal was 1.36 fold enrichment (6-mer frequency, TF over GST control). With TTCCTG the binding signal was 2.46 fold enrichment (6-mer frequency, TF over GST control). In the case of CCTCCT, the binding signal is reported as 1.45 fold enrichment (6-mer frequency, TF over GST control). TATGAT was tested, and the binding signal was 1.27 fold enrichment (6-mer frequency, TF over GST control). In the case of CGATCT, the binding signal is reported as 1.27 fold enrichment (6-mer frequency, TF over GST control). With AGCTAT the binding signal was 1.2 fold enrichment (6-mer frequency, TF over GST control). With TTATGC the binding signal was 1.22 fold enrichment (6-mer frequency, TF over GST control). CTTGCC was tested, and the binding signal was 1.24 fold enrichment (6-mer frequency, TF over GST control). TATCAT was tested, and the binding signal was 1.24 fold enrichment (6-mer frequency, TF over GST control). ATTTCA was tested, and the binding signal was 1.28 fold enrichment (6-mer frequency, TF over GST control). In the case of TCTCGA, the binding signal is reported as 1.27 fold enrichment (6-mer frequency, TF over GST control). In the case of TACGCT, the binding signal is reported as 1.23 fold enrichment (6-mer frequency, TF over GST control). With CTGCTG the binding signal was 1.05 fold enrichment (6-mer frequency, TF over GST control). GCCTCG was tested, and the binding signal was 1.06 fold enrichment (6-mer frequency, TF over GST control). TATTGA was tested, and the binding signal was 1.14 fold enrichment (6-mer frequency, TF over GST control). With TTGATA the binding signal was 1.23 fold enrichment (6-mer frequency, TF over GST control). TGGATG was tested, and the binding signal was 1.49 fold enrichment (6-mer frequency, TF over GST control).
